This passage reports inhibition results from PubChem BioAssay.

SMILES strings stand for the structures. Values without a mark were called inactive. How the calls were made is not given here.

By inhibition is commonly meant the change of the read-out against control, counted positive when it falls.

Sequence of Pantothenate synthetase (Mycobacterium tuberculosis (strain ATCC 25618 / H37Rv)) (P9WIL5 whole entry, looked up): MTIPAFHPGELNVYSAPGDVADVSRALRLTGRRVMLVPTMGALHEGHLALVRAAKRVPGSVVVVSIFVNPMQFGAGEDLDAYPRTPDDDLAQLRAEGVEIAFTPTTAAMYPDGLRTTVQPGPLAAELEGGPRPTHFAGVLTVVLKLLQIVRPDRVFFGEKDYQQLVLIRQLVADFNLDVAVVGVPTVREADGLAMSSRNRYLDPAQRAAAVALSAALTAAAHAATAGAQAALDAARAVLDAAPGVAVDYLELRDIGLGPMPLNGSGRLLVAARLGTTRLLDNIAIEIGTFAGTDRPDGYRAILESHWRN

This assay concerns the target Pantothenate synthetase (Mycobacterium tuberculosis (strain ATCC 25618 / H37Rv)) (UniProt P9WIL5). Description: Recombinant Mtb pantothenate synthetase (PanC) inhibitors, coupled enzyme, confirmatory (AID 375).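 Further: 0% = full reaction with vehicle and 100% = no enzyme background.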 The following applies: coupled enzyme assay; at 10 µM, active compounds read high.
Take `O=C1Nc2ccccc2OC1CC(=O)N1CCCC1` (centres undefined): the inhibition was 0%. The figure for `Nc1nonc1-c1noc(-c2ccccc2Br)n1` is 0%.

Consider `Cc1noc(NS(=O)(=O)c2ccc(NC(=O)CCC3CCCC3)cc2)c1C`, for which the inhibition was 0%. The figure for `O=C(c1ccccc1)N1CCN(Cc2ccccc2Br)CC1` is 3%; for `CCOc1cc(C2NC(=O)NC(O)(C(F)(F)F)C2C(=O)c2ccccc2)ccc1OC` (centres undefined) it is 3%; for `c1cnc2c(SCc3ccc(-c4nnco4)cc3)cccc2c1` it is 2%. The figure for `Cc1ccc(-n2c(Cn3cnc4ccccc43)nnc2SCC(=O)O)cc1` is 0%; for `C(=N/n1c2ccccc2c2ccccc21)/c1ccco1` it is 0%. Take `CC(C)Cn1c(-c2ccc(F)cc2)n[nH]c1=S`: the inhibition was 0%.

Turning to `Cc1csc(SCCn2c(N3CCCC3)nc3c2c(=O)[nH]c(=O)n3C)n1`, the inhibition is 0%. Take `O=C(CC(Cc1ccccc1)C(=O)O)NCCc1ccc2c(c1)OCO2` (centres undefined): the inhibition was 1%. On to `CCc1nnc(NC(=O)CSc2nnc3scc(-c4ccc(C)cc4)n23)s1`, for which the inhibition was 0%. As for `O=C(Nc1cc(C(=O)N2CCCC2)ccc1N1CCCC1)c1ccccc1F`, the figure is 2%.

As for `CCOC(=O)C1CSC(CC(=O)Nc2ccc(Cl)cc2)C(=O)N1` (centres undefined), the inhibition was 0%.

In the case of `Cc1ccc(-c2nnn(CC(=O)N(Cc3ccco3)C(C(=O)NC(C)(C)C)c3cccs3)n2)o1` (centres undefined), the inhibition is 0%. Consider `O=C(c1ccc(NS(=O)(=O)c2cccs2)cc1)N1CCCCC1`, for which the inhibition was 0%. On to `Cc1noc(C)c1S(=O)(=O)N1CCCC(C(=O)NCCc2ccc(Cl)cc2)C1` (centres undefined), for which the inhibition was 3%. As for `COc1ccc(C(O)Cn2c(=N)n(CCCN(C)C)c3ccccc32)cc1` (centres undefined), the inhibition is 0%. In the case of `O=S(=O)(c1ccccc1)c1nc(-c2cccs2)oc1NCC1CCCO1` (centres undefined), the inhibition is 3%. The figure for `CC(C)(C)C(=O)CCN1C(=O)C2(OCCO2)c2ccccc21` is 0%; for `CN(C)S(=O)(=O)N1CCN(S(=O)(=O)c2ccc(F)cc2)CC1` it is 0%. As for `COc1ccc(C2CC(c3ccc(OC)cc3)n3nc(N)nc3N2)cc1` (centres undefined), the figure is 0%. Turning to `COc1ccccc1N1CCN(C/C(O)=C(\C#N)c2nc(-c3ccccc3)cs2)CC1`, the inhibition is 2%.

As for `CN(C)c1cccc(NC(=O)CCc2ccccc2)c1`, the inhibition was 0%.

Take `Cc1cc2cc(CN(CCCN3CCOCC3)C(=O)NC3CCCCC3)c(=O)[nH]c2cc1C`: the inhibition is 2%. For the compound `CC(=O)Nc1c(O)nc(SCC(=O)Nc2nnc(CC(C)C)s2)[nH]c1=O`, the inhibition is 9%. For `Cc1cc(C(=O)OCC(=O)N2c3ccccc3CC2C)c(C)o1` (centres undefined), the inhibition was 3%.

On to `CCCn1nnnc1SCC(=O)c1ccc2c(c1)OCCO2`, for which the inhibition was 11%. For `Cc1oc(-c2ccccc2Cl)nc1CSCC(=O)N1CCCC1`, the inhibition is 1%. For `CCS(=O)(=O)N1CCC(C(=O)NCc2cccs2)CC1`, the inhibition is 2%. As for `CC1=C(C(=O)N2CCCCC2)C2(CCC(C)CC2)OC1=O` (centres undefined), the figure is 12%; as for `CC(CN1CCCCC1)OC(=O)c1ccc2c(c1)OCO2` (centres undefined), 0%; as for `CCCCC(c1nnnn1C1CCCC1)N1CCN(C2CCCCC2)CC1` (centres undefined), 1%. The figure for `CC1CCCc2sc3nc(NCc4ccco4)n4ncnc4c3c21` (centres undefined) is 0%; for `CCCn1cnc2c(c1=O)c1nc3ccccc3nc1n2Cc1ccccc1OC` it is 0%.

For `c1ccc(-c2cc(N3CCCCC3)ncn2)cc1`, the inhibition is 0%. The figure for `CCOc1ccc2[nH]c(=O)c(C(c3nnnn3CC3CCCO3)N3CCc4ccccc4C3)cc2c1` (centres undefined) is 0%; for `CC(=O)Nc1ccc(S(=O)(=O)NCc2csc(-c3cccnc3)n2)cc1` it is 0%; for `CN(CCNS(=O)(=O)c1ccc2c(c1)oc(=O)n2C)Cc1ccccc1` it is 0%.
